Data reported in the supplement of paper PMC10849652.
Of roughly 7,900 targets only a part is listed; those with a hit were picked by preference. About 0.6% of all pairs of compound and target were hits. Values without a mark were called inactive.

How the values were obtained:
Assay in all cases: log2 fold change, soluble protein after heating vs DMSO (PISA); higher = thermal stabilisation; K562 cells, 10 uM, 30 min; active = over 0.2 and 3.5 SD of the protein, either way, in both replicates (recomputed)
[1] = compound: CN1CCN(CCOc2cc(OC3CCOCC3)c3c(Nc4c(Cl)ccc5c4OCO5)ncnc3c2)CC1 [saracatinib]
Procedure, shortened: (§1)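 K562 cells at 2×10^6 cells/mL were treated for 30 min with 10 μM compound, and aliquots were heated for 3 min over 48°C-58°C before pooling. Extraction used PBS with 0.5% NP-40 at 4°C, and soluble protein was the supernatant after 21,000xg for 90 min, measured by TMTpro 16plex LC-MS/MS with channel sums equalised. Thermal stability values, relative to control samples and from duplicates, are log2 fold changes.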

[2] = compound: CN1CCN(c2nc(C3=C(c4c[nH]c5ccccc45)C(=O)NC3=O)c3ccccc3n2)CC1 [sotrastaurin]
Procedure, shortened: as §1

[3] = compound: CN1CC[C@H](c2c(O)cc(O)c3c(=O)cc(-c4ccccc4Cl)oc23)[C@H](O)C1 [alvocidib]
Procedure, shortened: as §1

[4] = compound: CN1CCc2c(c3ccccc3n2Cc2ccc(C(=O)NO)cc2)C1 [Tubastatin A]
Procedure, shortened: as §1

[5] = compound: CNC(=O)C1=CC=CC=C1NC2=NC(=NC=C2Cl)NC3=C(C=C(C=C3)N4CCOCC4)OC
Procedure, shortened: as §1

[6] = compound: CNC(=O)c1ccc(Nc2ncc(C(F)(F)F)c(NCc3nccnc3N(C)S(C)(=O)=O)n2)cc1 [defactinib]
Procedure, shortened: as §1

[7] = compound: CNCc1ccc(-c2[nH]c3cc(F)cc4c3c2CCNC4=O)cc1 [rucaparib]
Procedure, shortened: as §1

[8] = compound: CNc1nc(-c2ccc3c(N)n[nH]c3c2)cc(N2C[C@@H](C(=O)NC3CCCCC3)CC[C@H]2C)n1
Procedure, shortened: as §1

[9] = compound: COC(=O)N[C@@H](C)CNc1nccc(-c2cn(C(C)C)nc2-c2cc(Cl)cc(NS(C)(=O)=O)c2F)n1 [encorafenib]
Procedure, shortened: as §1

[10] = compound: COC(=O)[C@H](CCSC)NC(=O)C1=C(C=C(C=C1)NC[C@H](CS)N)C2=CC=CC=C2
Procedure, shortened: as §1

[11] = compound: COC1=CC=C(C=C1)CN2C=CC3=C2C=C(C=C3)C(=O)NO
Procedure, shortened: as §1

[12] = compound: CON(C)C(=O)N1N=C(c2cc(F)ccc2F)S[C@@]1(CCCN)c1ccccc1 [filanesib]
Procedure, shortened: as §1

[13] = compound: CO[C@H]1C[C@@H]2CC[C@@H](C)[C@@](O)(O2)C(=O)C(=O)N2CCCC[C@H]2C(=O)O[C@H]([C@H](C)C[C@@H]2CC[C@H](n3cnnn3)[C@H](OC)C2)CC(=O)[C@H](C)/C=C(\C)[C@@H](O)[C@@H](OC)C(=O)[C@H](C)C[C@H](C)/C=C/C=C/C=C/1C [zotarolimus]
Procedure, shortened: as §1

[14] = compound: COc1cc(C(=O)O)ccc1NC(=O)[C@@H]1N[C@@H](CC(C)(C)C)[C@](C#N)(c2ccc(Cl)cc2F)[C@H]1c1cccc(Cl)c1F [idasanutlin]
Procedure, shortened: as §1

[15] = compound: COc1cc(Nc2ncc3c(n2)-c2ccc(Cl)cc2C(c2c(F)cccc2OC)=NC3)ccc1C(=O)O [alisertib]
Procedure, shortened: as §1

[16] = compound: COc1cc2nc(-c3cc(F)ccc3O)nc(N[C@@H]3CNC[C@H]3C(C)(C)O)c2cc1OC
Procedure, shortened: as §1

[17] = compound: COc1cc2ncnc(Nc3ccc(F)c(Cl)c3)c2cc1OCCCN1CCOCC1 [gefitinib]
Procedure, shortened: as §1

[18] = compound: COc1cccc2cc(-c3nc([C@H]4CC[C@H](C(=O)O)CC4)n4ncnc(N)c34)[nH]c12
Procedure, shortened: as §1

[19] = compound: CS(=O)(=O)CCNCc1ccc(-c2ccc3ncnc(Nc4ccc(OCc5cccc(F)c5)c(Cl)c4)c3c2)o1 [lapatinib]
Procedure, shortened: as §1

[20] = compound: CS(=O)(=O)N1CCN(Cc2cc3nc(-c4cccc5[nH]ncc45)nc(N4CCOCC4)c3s2)CC1 [pictilisib]
Procedure, shortened: as §1

UniProt P52732, sequence (P52732 whole entry, looked up): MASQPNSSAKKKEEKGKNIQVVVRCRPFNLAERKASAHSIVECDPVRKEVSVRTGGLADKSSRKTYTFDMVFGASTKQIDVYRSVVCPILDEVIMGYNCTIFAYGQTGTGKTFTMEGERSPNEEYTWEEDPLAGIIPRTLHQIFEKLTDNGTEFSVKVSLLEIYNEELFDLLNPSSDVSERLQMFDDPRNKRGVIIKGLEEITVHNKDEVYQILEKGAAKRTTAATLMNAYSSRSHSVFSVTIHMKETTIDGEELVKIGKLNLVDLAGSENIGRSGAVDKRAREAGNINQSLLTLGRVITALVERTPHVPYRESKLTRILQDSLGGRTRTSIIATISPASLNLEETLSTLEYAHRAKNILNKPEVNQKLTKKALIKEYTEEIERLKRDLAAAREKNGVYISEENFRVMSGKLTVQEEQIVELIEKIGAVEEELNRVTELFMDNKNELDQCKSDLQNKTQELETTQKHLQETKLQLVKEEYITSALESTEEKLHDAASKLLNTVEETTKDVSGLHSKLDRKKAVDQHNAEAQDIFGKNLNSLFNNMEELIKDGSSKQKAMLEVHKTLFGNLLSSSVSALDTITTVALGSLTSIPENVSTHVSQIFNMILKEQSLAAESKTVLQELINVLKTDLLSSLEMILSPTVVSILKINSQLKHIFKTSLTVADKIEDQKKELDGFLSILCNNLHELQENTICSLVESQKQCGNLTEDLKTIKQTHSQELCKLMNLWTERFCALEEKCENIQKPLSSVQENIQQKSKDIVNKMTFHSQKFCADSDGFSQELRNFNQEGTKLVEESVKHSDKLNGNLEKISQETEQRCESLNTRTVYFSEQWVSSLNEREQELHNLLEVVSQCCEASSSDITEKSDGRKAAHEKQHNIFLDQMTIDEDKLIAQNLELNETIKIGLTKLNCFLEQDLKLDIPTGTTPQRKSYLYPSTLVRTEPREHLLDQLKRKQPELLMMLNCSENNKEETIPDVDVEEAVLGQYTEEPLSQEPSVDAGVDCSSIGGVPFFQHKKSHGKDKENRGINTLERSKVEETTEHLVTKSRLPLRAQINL
UniProt Q9H9P8, sequence (Q9H9P8 whole entry, looked up): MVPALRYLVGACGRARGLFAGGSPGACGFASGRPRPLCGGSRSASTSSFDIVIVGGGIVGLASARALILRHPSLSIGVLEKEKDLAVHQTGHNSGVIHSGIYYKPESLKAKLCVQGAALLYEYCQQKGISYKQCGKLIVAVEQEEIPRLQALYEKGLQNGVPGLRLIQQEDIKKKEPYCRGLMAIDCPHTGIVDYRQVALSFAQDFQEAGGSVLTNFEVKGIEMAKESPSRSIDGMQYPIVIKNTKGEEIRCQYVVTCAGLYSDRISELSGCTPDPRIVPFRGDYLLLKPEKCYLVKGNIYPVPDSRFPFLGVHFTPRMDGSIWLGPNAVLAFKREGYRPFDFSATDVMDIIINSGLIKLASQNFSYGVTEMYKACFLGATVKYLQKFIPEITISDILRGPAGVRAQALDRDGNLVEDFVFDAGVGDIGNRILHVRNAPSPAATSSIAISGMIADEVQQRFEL
UniProt P36507, sequence (P36507 whole entry, looked up): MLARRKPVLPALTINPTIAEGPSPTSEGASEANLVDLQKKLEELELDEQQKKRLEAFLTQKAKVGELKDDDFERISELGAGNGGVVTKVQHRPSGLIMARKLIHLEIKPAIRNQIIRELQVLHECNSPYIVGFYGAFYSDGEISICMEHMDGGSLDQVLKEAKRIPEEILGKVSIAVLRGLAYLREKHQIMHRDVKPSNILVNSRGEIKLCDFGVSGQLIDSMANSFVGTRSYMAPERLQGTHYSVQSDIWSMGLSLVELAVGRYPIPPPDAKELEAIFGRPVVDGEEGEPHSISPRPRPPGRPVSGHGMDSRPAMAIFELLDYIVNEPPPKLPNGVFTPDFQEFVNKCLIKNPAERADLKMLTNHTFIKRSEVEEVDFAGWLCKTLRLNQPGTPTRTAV
UniProt Q16539, sequence (Q16539 whole entry, looked up): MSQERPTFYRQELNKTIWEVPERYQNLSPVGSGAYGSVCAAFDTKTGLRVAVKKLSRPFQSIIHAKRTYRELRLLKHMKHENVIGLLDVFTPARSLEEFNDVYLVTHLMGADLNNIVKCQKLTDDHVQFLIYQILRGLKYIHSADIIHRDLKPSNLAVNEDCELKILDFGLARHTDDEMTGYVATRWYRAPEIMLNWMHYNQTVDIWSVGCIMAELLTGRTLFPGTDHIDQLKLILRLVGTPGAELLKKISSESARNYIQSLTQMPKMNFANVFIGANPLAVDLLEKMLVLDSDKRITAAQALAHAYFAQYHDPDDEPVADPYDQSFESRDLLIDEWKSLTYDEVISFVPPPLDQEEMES
UniProt P32019, sequence (P32019 whole entry, looked up): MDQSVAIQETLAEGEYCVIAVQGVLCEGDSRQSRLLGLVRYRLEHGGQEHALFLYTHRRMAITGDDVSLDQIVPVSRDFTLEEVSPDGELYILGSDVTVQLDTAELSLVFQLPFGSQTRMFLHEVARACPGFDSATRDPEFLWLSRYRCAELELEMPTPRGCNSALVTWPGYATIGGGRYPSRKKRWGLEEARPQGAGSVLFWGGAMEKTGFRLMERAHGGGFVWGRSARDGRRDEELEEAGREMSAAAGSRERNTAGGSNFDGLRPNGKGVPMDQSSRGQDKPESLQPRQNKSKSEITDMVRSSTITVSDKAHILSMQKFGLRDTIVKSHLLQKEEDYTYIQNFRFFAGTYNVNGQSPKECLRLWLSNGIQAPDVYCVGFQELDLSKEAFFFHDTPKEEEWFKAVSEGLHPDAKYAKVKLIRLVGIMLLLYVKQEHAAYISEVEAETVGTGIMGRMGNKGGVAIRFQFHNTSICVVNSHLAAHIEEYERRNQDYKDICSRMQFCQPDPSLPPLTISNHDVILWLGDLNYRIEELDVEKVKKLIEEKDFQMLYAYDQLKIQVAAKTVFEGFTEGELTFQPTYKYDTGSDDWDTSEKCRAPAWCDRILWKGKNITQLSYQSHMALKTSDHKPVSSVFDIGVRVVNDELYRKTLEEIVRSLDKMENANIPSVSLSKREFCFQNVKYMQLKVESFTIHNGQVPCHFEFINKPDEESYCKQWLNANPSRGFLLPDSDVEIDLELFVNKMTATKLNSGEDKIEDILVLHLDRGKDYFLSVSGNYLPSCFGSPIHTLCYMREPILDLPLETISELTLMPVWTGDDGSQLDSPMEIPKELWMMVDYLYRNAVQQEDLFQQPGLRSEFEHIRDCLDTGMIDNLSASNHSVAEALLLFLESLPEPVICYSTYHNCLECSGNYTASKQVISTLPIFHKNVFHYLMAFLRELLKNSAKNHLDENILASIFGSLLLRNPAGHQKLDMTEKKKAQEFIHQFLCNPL
UniProt Q9H6V9, sequence (Q9H6V9 whole entry, looked up): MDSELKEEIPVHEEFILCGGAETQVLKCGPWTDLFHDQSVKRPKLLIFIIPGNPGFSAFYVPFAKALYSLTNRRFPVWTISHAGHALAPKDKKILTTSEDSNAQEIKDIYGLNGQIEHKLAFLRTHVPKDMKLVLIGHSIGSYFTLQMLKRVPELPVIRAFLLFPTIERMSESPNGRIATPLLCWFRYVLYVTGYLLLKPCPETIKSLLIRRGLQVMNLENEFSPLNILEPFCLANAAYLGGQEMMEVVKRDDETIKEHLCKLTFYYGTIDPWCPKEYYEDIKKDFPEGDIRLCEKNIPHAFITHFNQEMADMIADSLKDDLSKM
UniProt Q14681, sequence (Q14681 whole entry, looked up): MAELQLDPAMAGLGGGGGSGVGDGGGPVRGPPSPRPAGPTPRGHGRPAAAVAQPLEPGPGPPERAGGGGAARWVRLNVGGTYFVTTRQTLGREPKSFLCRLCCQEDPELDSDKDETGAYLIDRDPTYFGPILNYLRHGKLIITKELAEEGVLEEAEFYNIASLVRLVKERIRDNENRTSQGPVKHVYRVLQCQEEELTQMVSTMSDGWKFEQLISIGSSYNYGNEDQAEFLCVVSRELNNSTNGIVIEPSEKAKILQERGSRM
UniProt Q13418, sequence (Q13418 whole entry, looked up): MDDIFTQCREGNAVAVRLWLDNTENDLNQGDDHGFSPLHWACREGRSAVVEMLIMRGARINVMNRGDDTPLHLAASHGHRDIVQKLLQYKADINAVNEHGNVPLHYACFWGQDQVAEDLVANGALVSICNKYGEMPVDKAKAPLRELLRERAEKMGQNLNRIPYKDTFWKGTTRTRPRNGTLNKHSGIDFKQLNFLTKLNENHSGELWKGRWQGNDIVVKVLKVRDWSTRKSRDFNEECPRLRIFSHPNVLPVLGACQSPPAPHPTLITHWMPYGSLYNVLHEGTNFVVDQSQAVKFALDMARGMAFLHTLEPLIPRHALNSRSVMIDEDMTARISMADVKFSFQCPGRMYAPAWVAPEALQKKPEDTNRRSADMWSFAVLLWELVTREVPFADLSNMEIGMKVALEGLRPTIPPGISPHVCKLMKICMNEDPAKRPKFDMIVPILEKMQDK
UniProt Q8IYU8, sequence (Q8IYU8 whole entry, looked up): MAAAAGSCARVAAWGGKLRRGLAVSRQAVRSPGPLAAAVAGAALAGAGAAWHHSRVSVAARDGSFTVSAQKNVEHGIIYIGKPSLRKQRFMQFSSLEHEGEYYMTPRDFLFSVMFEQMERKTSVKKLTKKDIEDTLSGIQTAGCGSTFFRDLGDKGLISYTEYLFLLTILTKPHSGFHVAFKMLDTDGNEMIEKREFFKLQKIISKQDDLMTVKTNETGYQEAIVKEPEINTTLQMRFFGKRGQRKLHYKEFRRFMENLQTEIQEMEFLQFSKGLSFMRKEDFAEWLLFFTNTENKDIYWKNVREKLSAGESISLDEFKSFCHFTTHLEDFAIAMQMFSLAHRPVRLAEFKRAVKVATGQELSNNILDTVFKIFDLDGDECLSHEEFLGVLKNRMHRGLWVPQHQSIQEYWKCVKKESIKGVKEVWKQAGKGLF

Target | log2 fold change [1] | log2 fold change [2] | log2 fold change [3] | log2 fold change [4] | log2 fold change [5] | log2 fold change [6] | log2 fold change [7] | log2 fold change [8] | log2 fold change [9] | log2 fold change [10] | log2 fold change [11] | log2 fold change [12] | log2 fold change [13] | log2 fold change [14] | log2 fold change [15] | log2 fold change [16] | log2 fold change [17] | log2 fold change [18] | log2 fold change [19] | log2 fold change [20]
MCCC2 (UniProt Q9HCC0) | 0.033 | 0.018 | 0 | 0.004 | -0.274 (active) | 0.008 | 0.012 | -0.05 | -0.033 | -0.003 | 0.137 | -0.07 | 0 | -0.033 | -0.057 | -0.022 | 0.006 | 0.083 | 0.001 | -0.031
KSR1 (UniProt Q8IVT5) | -0.229 | -0.149 | -0.135 | 0.054 | -0.061 | -0.073 | -0.044 | 0.038 | 0.081 | 0.012 | 0.015 | 0.033 | 0.016 | 0.034 | 0.123 | -0.329 | -0.028 | 0.126 | 0.087 | 0.176
L2HGDH (UniProt Q9H9P8) | -0.009 | 0.091 | -0.039 | -0.002 | -0.017 | -0.011 | -0.005 | 0.012 | -0.022 | 0.049 | 0.096 | -0.121 | 0.07 | -0.037 | -0.019 | -0.034 | -0.01 | 0.041 | -0.069 | 0.115
MICU2 (UniProt Q8IYU8) | 0 | -0.001 | 0.048 | 0.057 | -0.03 | -0.014 | 0.102 | -0.021 | 0.073 | -0.044 | 0.067 | -0.089 | -0.142 | 0.022 | -0.067 | -0.21 | 0.038 | -0.031 | -0.031 | 0.005
MAPKAPK2 (UniProt P49137) | 0.077 | -0.035 | 0 | -0.006 | -0.01 | -0.013 | 0 | -0.022 | 0.139 | 0.023 | 0.066 | -0.06 | -0.012 | -0.054 | -0.03 | 0.118 | 0.11 | 0.01 | -0.025 | 0.023
MAP2K2 (UniProt P36507) | 0.012 | -0.037 | -0.024 | 0.01 | -0.138 | -0.056 | -0.039 | -0.021 | -0.074 | 0.001 | -0.014 | -0.061 | 0.018 | 0 | -0.103 | -0.011 | -0.011 | 0.007 | -0.069 | -0.023
MAPK14 (UniProt Q16539) | 0.261 | 0.001 | 0.014 | 0.074 | 0.546 | -0.137 | -0.02 | -0.03 | 0.684 | -0.055 | 0.024 | -0.055 | 0.059 | -0.361 | -0.014 | 0.014 | 0.796 (active) | 0.303 | -0.002 | -0.05
LUC7L (UniProt Q9NQ29) | -0.005 | 0.056 | 0.062 | 0.006 | -0.119 | 0.022 | 0.076 | -0.049 | 0.039 | 0.022 | -0.094 | 0.178 | -0.013 | 0.052 | -0.07 | 0.024 | -0.104 | 0.017 | 0.007 | 0.092
JMJD6 isoform 3 (UniProt Q6NYC1) | -0.01 | -0.018 | -0.076 | -0.122 | 0.081 | -0.188 | 0.061 | -0.016 | 0.026 | 0.035 | -0.061 | -0.039 | 0.03 | 0.019 | 0.013 | -0.088 | 0.059 | -0.021 | -0.016 | 0.039
MIEF1 (UniProt L0R8F8) | -0.068 | -0.008 | 0.009 | 0.041 | 0.008 | -0.003 | 0.024 | -0.074 | 0.008 | 0.015 | 0.104 | -0.072 | 0.023 | -0.063 | -0.084 | -0.148 | -0.005 | 0 | 0.135 | 0.033
LDAH isoform 2 (UniProt Q9H6V9) | 0.092 | 0.035 | -0.139 | -0.03 | -0.001 | -0.09 | -0.004 | -0.043 | 0.04 | -0.063 | 0.06 | -0.137 | 0.057 | -0.185 | -0.041 | -0.517 (active) | 0.004 | 0.032 | -0.005 | 0.075
ILK (UniProt Q13418) | -0.119 | 0.043 | -0.107 | 0.01 | -0.034 | 0 | 0.026 | 0.031 | 0.03 | 0.06 | -0.444 (active) | 0.023 | -0.052 | 0.021 | 0.038 | 0.036 | 0.007 | 0 | -0.05 | 0.068
KCTD2 (UniProt Q14681) | -0.276 | 0.226 | 0.188 | 0.015 | -0.076 | 0.038 | 0.066 | -0.243 | -0.128 | 0.082 | 0.068 | 0.154 | -0.148 | 0.116 | -0.012 | 0.402 | 0.025 | 0.154 | -0.413 | 0.426
KIF11 (UniProt P52732) | -0.059 | -0.2 | 0.041 | 0.05 | 0.275 | 0.017 | 0.183 | 0.088 | 0.174 | -0.055 | -0.004 | 1.1 (active) | 0.074 | 0.026 | 0.011 | 0.043 | -0.002 | -0.063 | -0.018 | 0.046
MARK3 (UniProt P27448) | 0.024 | -0.434 (active) | -0.011 | 0.058 | -0.367 | -0.176 | -0.016 | -0.069 | 0.096 | 0.033 | 0.008 | 0.054 | 0.062 | 0.091 | 0.05 | -0.219 | -0.002 | -0.063 | 0.022 | -0.033
INPP5B (UniProt P32019) | 0.024 | -0.079 | -0.076 | 0.07 | -0.007 | 0.112 | 0.066 | 0.043 | -0.151 | 0.141 | 0 | -0.015 | 0.002 | -0.003 | 0.03 | 0.052 | -0.008 | -0.043 | 0.006 | 0.04
